# Assay results: the supplement of paper PMC11001985
# Compound: C#CCNC(=O)CCSSCCC(=O)NCCc1ccc(C=O)c(C=O)c1
# Assay: lysine labeling ratio R10:1 (500 µM / 50 µM probe), SILAC-ABPP in living cells; higher = lower intrinsic lysine reactivity toward the probe, active = 2 or less
# Conditions: HeLa; probe concentrations 500 vs 50 µM
# Procedure: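 Living HeLa cells (SILAC light/heavy) in PBS at room temperature were labeled with 50 µM versus 500 µM of the lysine-reactive, reductant-cleavable probe OPA-S-S-alkyne (SILAC labeling time not stated). Probe-modified peptides were CuAAC-biotinylated, captured on neutravidin and eluted with DTT/IAA, then quantified by LC-MS/MS. R = median peptide ratio per lysine (500/50 µM), combined over 3 forward and 3 reverse SILAC replicates. Ratios are capped at 20; R < 2 = hyper-reactive.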
# Chain of UniProt Q00839 (Q00839 whole entry): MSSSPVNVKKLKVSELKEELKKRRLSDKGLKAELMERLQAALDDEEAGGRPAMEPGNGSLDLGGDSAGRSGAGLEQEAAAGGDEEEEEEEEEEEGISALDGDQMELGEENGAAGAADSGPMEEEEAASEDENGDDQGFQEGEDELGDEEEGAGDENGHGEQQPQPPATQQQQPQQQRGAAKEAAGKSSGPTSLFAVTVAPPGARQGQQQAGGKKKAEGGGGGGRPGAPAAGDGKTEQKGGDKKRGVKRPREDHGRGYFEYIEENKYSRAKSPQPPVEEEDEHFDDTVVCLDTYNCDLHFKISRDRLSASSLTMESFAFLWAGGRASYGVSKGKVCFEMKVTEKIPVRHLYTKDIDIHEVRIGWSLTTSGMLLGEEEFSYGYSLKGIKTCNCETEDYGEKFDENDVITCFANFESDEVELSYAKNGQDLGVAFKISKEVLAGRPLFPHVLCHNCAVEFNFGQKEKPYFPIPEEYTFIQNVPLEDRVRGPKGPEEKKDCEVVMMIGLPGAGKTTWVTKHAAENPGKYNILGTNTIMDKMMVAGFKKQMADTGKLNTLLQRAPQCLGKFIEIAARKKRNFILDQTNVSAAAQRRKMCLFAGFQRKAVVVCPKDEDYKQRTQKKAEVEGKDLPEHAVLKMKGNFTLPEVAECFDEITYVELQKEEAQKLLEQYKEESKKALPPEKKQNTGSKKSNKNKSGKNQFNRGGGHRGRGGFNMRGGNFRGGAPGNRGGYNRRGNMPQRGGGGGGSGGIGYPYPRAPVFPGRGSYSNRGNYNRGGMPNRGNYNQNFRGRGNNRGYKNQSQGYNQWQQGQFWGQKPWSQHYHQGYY
# Chain of UniProt Q9UHN6 (Q9UHN6 whole entry): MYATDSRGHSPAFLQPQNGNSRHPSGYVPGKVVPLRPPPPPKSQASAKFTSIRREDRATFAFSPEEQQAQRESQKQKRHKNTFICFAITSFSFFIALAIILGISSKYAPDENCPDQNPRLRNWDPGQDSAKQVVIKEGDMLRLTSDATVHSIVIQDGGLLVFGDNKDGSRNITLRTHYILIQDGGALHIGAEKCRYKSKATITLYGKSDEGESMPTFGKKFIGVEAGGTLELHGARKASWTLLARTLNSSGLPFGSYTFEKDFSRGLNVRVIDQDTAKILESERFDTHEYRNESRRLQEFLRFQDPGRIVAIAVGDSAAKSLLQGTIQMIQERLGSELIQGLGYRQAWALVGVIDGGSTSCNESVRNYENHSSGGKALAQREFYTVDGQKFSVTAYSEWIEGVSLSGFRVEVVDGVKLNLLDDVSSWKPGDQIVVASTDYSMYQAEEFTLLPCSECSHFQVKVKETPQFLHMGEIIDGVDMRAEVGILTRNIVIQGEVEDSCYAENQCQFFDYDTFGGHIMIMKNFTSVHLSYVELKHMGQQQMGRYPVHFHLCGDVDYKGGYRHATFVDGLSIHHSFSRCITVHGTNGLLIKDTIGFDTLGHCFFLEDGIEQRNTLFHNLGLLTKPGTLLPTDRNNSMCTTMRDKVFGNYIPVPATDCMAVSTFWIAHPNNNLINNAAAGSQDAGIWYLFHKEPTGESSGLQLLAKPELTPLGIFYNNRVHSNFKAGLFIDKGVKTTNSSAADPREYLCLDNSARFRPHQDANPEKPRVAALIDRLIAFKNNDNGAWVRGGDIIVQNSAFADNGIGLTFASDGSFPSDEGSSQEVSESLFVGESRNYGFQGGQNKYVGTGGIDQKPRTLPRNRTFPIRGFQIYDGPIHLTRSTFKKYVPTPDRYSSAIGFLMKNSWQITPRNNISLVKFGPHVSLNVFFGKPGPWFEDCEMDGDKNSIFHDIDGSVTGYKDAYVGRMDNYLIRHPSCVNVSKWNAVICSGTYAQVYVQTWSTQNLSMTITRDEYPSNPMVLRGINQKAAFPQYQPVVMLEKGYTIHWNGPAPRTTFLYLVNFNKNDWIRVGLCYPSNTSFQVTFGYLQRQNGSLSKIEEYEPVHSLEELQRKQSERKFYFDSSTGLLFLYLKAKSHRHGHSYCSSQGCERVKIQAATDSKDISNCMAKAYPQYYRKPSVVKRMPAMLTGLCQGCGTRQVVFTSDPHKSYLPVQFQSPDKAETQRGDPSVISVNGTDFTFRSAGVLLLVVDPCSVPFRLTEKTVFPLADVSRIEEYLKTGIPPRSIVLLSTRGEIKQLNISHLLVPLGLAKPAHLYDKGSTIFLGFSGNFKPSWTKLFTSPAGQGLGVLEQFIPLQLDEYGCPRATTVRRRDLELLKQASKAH
# Chain of UniProt Q8N8S7 (Q8N8S7 whole entry): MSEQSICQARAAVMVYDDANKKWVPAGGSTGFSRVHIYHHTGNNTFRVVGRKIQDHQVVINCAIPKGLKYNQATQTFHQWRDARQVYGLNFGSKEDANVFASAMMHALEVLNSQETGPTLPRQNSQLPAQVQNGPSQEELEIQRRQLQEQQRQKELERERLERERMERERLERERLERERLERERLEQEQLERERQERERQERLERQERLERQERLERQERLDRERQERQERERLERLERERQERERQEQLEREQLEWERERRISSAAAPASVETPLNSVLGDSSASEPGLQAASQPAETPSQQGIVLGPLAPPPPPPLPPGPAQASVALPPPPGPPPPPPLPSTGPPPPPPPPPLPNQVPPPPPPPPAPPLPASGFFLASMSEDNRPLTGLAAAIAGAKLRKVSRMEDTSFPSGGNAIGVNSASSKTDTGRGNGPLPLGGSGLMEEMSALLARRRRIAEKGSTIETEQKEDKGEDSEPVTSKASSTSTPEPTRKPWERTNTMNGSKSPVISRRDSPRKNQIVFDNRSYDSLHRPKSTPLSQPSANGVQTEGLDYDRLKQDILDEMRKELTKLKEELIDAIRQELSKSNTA
# Chain of UniProt P07814 (P07814 whole entry): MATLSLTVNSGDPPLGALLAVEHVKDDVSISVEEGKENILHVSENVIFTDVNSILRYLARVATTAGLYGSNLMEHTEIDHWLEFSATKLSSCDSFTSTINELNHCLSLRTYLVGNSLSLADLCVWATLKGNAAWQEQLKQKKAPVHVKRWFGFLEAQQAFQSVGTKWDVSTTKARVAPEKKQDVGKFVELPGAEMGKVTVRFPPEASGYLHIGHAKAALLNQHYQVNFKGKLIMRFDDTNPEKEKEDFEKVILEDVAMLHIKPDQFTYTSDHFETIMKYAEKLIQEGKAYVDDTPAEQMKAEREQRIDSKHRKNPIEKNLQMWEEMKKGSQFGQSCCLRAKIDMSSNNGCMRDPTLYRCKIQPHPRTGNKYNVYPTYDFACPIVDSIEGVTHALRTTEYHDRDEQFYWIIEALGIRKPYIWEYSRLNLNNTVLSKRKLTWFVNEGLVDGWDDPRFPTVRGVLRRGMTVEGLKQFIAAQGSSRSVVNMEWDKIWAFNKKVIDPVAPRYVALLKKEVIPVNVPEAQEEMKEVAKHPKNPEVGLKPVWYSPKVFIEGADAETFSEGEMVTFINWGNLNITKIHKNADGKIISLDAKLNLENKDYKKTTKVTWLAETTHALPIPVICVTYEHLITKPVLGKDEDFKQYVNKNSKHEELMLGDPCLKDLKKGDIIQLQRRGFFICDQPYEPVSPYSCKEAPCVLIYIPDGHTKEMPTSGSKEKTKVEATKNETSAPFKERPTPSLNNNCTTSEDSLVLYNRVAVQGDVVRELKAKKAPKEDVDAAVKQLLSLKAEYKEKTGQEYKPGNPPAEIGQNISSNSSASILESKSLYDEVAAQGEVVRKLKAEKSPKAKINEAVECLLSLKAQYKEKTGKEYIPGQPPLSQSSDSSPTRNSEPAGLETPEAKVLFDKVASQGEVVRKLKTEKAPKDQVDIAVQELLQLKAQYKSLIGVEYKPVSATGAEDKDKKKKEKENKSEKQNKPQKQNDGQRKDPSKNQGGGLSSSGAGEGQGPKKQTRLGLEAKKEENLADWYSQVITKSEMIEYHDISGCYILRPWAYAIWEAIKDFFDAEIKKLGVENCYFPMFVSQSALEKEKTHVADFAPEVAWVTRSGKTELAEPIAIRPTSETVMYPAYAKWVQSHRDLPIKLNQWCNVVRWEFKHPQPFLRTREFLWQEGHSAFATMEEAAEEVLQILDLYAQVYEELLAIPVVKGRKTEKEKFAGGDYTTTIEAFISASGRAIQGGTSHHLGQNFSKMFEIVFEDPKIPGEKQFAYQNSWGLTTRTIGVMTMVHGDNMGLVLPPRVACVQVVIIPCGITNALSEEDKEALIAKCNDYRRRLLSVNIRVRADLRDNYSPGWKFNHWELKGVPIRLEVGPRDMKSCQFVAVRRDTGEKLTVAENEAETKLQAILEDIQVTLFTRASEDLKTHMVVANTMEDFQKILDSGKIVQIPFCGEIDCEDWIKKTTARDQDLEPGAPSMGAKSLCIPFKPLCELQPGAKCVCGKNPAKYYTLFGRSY
# Chain of UniProt Q9H4M9 (Q9H4M9 whole entry): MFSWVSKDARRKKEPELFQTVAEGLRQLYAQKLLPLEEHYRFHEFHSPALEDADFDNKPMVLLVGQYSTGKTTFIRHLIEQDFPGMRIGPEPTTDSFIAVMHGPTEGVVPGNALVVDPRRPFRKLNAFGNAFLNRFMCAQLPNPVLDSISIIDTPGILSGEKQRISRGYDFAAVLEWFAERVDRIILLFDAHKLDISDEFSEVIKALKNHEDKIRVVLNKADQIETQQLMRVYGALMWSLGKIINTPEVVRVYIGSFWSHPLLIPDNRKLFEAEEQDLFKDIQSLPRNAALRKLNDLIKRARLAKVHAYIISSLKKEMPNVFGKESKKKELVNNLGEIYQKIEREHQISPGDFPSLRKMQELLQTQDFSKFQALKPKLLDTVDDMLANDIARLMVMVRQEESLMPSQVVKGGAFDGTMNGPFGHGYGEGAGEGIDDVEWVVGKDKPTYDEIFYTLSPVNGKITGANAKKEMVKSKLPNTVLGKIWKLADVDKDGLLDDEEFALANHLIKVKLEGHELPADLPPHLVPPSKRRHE
# Chain of UniProt Q16629 (Q16629 whole entry): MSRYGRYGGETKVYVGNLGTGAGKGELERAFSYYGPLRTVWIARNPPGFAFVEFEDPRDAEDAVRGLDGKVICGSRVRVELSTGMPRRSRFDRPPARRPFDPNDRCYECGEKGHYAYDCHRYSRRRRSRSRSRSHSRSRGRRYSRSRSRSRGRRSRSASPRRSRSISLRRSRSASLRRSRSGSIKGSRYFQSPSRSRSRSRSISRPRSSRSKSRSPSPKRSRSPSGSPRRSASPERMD
row,Target,lysine labeling ratio R10:1
1,CCT7 (lysine site: K320) (UniProt Q99832),2.53 (inactive)
2,L1CAM (lysine site: K381) (UniProt P32004),14 (inactive)
3,UniProt Q16629 (lysine site: K70),1.67 (active)
4,SPTAN1 (lysine site: K2000) (UniProt Q13813),0.553 (active)
5,CD97 (lysine site: K499) (UniProt P48960),3.84 (inactive)
6,NUMA1 (lysine site: K751) (UniProt Q14980),2.82 (inactive)
7,CKAP4 (lysine site: K191) (UniProt Q07065),2.86 (inactive)
8,MSN (lysine site: K501) (UniProt P26038),5.08 (inactive)
9,MYO1C (lysine site: K781) (UniProt O00159),1.34 (active)
10,EPHA2 (lysine site: K441) (UniProt P29317),7.45 (inactive)
11,RBMX (lysine site: K163) (UniProt P38159),3.88 (inactive)
12,FN1 (lysine site: K2072) (UniProt P02751),9.06 (inactive)
13,TKT (lysine site: K16) (UniProt P29401),2.68 (inactive)
14,A2M (lysine site: K115) (UniProt P01023),0.757 (active)
15,UniProt Q9UHN6 (lysine site: K376),3.02 (inactive)
16,STOML2 (lysine site: K145) (UniProt Q9UJZ1),3.01 (inactive)
17,RPS3A (lysine site: K63) (UniProt P61247),1.79 (active)
18,VCL (lysine site: K316) (UniProt P18206),1.77 (active)
19,ANTXR1 (lysine site: K94) (UniProt Q9H6X2),2.11 (inactive)
20,KTN1 (lysine site: K559) (UniProt Q86UP2),1.4 (active)

row,Target,lysine labeling ratio R10:1
1,EGFR (lysine site: K212) (UniProt P00533),2.63 (inactive)
2,EPRS (lysine site: K435) (UniProt P07814),2.68 (inactive)
3,UniProt Q9BSJ8 (lysine site: K197),5.31 (inactive)
4,PCBP2 (lysine site: K309) (UniProt Q15366),3.28 (inactive)
5,HNRNPU (lysine site: K343) (UniProt Q00839),3.69 (inactive)
6,UniProt P05186 (lysine site: K346),0.557 (active)
7,UniProt Q6NZI2 (lysine site: K137),3.08 (inactive)
8,AK2 (lysine site: K147) (UniProt P54819),6.91 (inactive)
9,TMED9 (lysine site: K71) (UniProt Q9BVK6),5.82 (inactive)
10,P4HB (lysine site: K328) (UniProt P07237),1.54 (active)
11,SLC3A2 (lysine site: K300) (UniProt P08195),6.33 (inactive)
12,ENAH (lysine site: K559) (UniProt Q8N8S7),2.92 (inactive)
13,EHD1 (lysine site: K220) (UniProt Q9H4M9),4.05 (inactive)
14,HNRNPU (lysine site: K186) (UniProt Q00839),4.06 (inactive)
15,SLC12A7 (lysine site: K393) (UniProt Q9Y666),3.46 (inactive)
16,STMN1 (lysine site: K119) (UniProt P16949),1.62 (active)
17,TFPI (lysine site: K68) (UniProt P10646),1.41 (active)
18,XRCC6 (lysine site: K297) (UniProt P12956),1.09 (active)
19,TLN1 (lysine site: K1948) (UniProt Q9Y490),0.788 (active)
20,FAT4 (lysine site: K1675) (UniProt Q6V0I7),1.93 (active)
